High-throughput results: PubChem BioAssay, National Center for Advancing Translational Sciences (NCATS)
This is a sample that favours compounds with a hit; in the whole collection about 7.5% have one here.
FLuc counter: qHTS profiling assay for firefly luciferase inhibitor/activator using purifed enzyme and Km concentrations of substrates (counterscreen for miR-21 project) | Luciferin 4-monooxygenase (Photinus pyralis), P08659 | purified FLuc, Km substrates, luminescence inhibition | Potency, µM (titrated, usually from 57.5 µM), for inactives: at the highest dose activity change, negative = inhibition, actives largely listed as inhibitors | actives 6.9% (n = 360,000) | AID 588342, 2011;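 further: plate controls were vehicle for no effect and reference inhibitor for full effect; nearly all actives have a fitted effect of over 55% in size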
Target sequence (P08659 whole entry, looked up): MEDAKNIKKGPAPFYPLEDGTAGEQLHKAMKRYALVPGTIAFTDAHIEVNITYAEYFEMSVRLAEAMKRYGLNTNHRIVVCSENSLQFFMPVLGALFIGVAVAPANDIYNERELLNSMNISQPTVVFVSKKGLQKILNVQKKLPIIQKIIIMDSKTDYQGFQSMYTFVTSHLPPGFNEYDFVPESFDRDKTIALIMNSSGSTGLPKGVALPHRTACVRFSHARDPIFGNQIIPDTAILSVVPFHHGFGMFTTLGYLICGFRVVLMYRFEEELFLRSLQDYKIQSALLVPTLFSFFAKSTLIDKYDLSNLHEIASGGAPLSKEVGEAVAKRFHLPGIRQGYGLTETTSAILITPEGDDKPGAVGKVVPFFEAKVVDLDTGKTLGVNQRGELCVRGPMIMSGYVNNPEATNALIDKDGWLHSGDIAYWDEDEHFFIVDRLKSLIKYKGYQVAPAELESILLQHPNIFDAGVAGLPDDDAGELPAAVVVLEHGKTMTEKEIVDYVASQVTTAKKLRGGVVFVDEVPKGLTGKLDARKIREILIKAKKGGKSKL
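Biochemical qHTS of compounds, final roughly 60 µM downward over six points, against 10 nM purified firefly luciferase using Km concentrations of substrates (10 uM D-luciferin, 10 uM ATP) in Tris acetate pH 7.5 buffer; luminescence output.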
ELG1 genotoxic: qHTS screen for small molecules that induce genotoxicity in human embryonic kidney (HEK293T) cells expressing luciferase-tagged ELG1 | HEK293T ELG1-luciferase reporter, luminescence, 16 h | actives 1.3% (n = 330,000) | AID 504466, 2011 | Potency, µM (doses to about 46 µM), for the others: at the highest dose activity change, positive = activation, usual class: activators; further: % of control where 0% means no effect; nearly all actives have a fitted effect of over 60% in size
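After overnight (16 hr) compound treatment at 37 °C, ELG1-luciferase HEK293T cells were lysed with ONE-Glo; luminescence quantified 30 min later at room temperature.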
NPC1 promoter act: qHTS Assay for NPC1 Promoter Activators. actives 2.4% (n = 320,000). Potency, µM (doses to about 9.22 µM), for the others: at the highest dose activation, actives largely listed as activators. Huh7 NPC1 promoter luciferase reporter, 24 h; further: % of control where 0% means no effect; nearly all actives have a fitted effect of over 60% in size
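Compounds in DMSO were transferred onto Huh7 NPC1-luciferase reporter cells pre-incubated 2 h; after 24 h at 37 °C, Amplite reagent was dispensed and luminescence recorded 10 min later.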
SMN2 splice enh: qHTS Assay for Enhancers of SMN2 Splice Variant Expression; HEK293 SMN2-luciferase splicing reporter, luminescence, 30-36 h; Potency, µM (series often up to 46.1 µM), without a hit: at the top dose activity change, positive = activation, hits mostly activators; actives 2.8% (n = 210,000); further: % of control where 0% means no effect; nearly all actives have a fitted effect of over 55% in size
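qHTS luciferase splicing reporter: luminescence rises when SMN2 exon 7 is included in transfected HEK293 cells. Compound exposure lasted 30-36 h at 37C, with 4.5 mM final sodium butyrate as control, followed by a ONE-Glo read.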
Rab9 prom act: qHTS Assay for Rab9 Promoter Activators; Huh7 Rab9 promoter-luciferase reporter, luminescence, 24 h; Potency, µM (series often up to 9.22 µM), inactives show at the top dose activation, negative = inhibition, most hits filed as activators; actives 2.8% (n = 320,000); AID 485297, 2010; further: % of control where 0% means no effect; nearly all actives have a fitted effect of over 60% in size
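Using Huh7 cells stably transfected with Rab9 promoter–luciferase, compounds were incubated 24 h at 37 °C, 5% CO2; luciferase luminescence was read 10 min after reagent addition.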
Starred values were filed as active, the others as inactive; [ ] = dose if it differs, or a comment. The call rests on the fitted dose curve; in most records, active means well fitted curve in the direction sought with a large enough effect; inconclusive means small, poorly fitted or top-dose-only effect, or another doubt; inactive means no such curve, though single readings can be large; an effect the other way counts as inactive or inconclusive. Potency means the concentration at half of the fitted maximal effect.

What do the screens show for `C[C@@H](CNC1CCCCC1)OC(=O)c1ccccc1`?
SMN2 splice enh: -16%[20.6 µM]

Results for CCc1ccccc1NS(=O)(=O)c1ccc2c(c1)CCCN2C(=O)C1CCC1 ?
FLuc counter: -11%

Results for COc1cc(S(=O)(=O)NC2CCCC2)ccc1-n1cnnn1 ?
FLuc counter: 1%; ELG1 genotoxic: -10%; NPC1 promoter act: -8%; Rab9 prom act: 2%

What do the screens show for `Cc1nc(CNC(=O)c2cc(COc3ccc(F)cc3Cl)on2)cs1`?
FLuc counter: 27µM*; ELG1 genotoxic: 1%; NPC1 promoter act: -1%; Rab9 prom act: 0%

How did CCn1c(-c2ccc(N)cc2)nc2ccccc21 do in these assays?
FLuc counter: inconclusive; ELG1 genotoxic: inconclusive; NPC1 promoter act: 9%; SMN2 splice enh: 14%; Rab9 prom act: 2%

Results for CN(CC(=O)N1CCCC1)S(=O)(=O)c1cccc(Cl)c1 ?
FLuc counter: 0%; ELG1 genotoxic: 0%; NPC1 promoter act: 0%; Rab9 prom act: 0%

What do the screens show for `COC(=O)c1c(NC(=O)c2nc3nc(C)cc(C(F)F)n3n2)sc2c1CCC2`?
FLuc counter: -3%; ELG1 genotoxic: -7%; NPC1 promoter act: -3%; SMN2 splice enh: -29%; Rab9 prom act: 1%

How did CCNc1ccc(-c2nc(-c3ccncc3)no2)cc1[N+](=O)[O-] do in these assays?
FLuc counter: -12%

Results for COc1cc(Cl)ccc1OCc1cc(C(=O)NC(C)Cc2cnccn2)no1 (centres undefined) ?
FLuc counter: 6.7µM*; ELG1 genotoxic: inconclusive; NPC1 promoter act: 2.5µM*; Rab9 prom act: 1.1µM*

Results for CNC(=S)N/N=C1\C(=O)c2cccc3cccc1c23 ?
FLuc counter: inconclusive; ELG1 genotoxic: inconclusive; NPC1 promoter act: 22%; SMN2 splice enh: 27%; Rab9 prom act: inconclusive

What do the screens show for `CCN(CC)c1ccc(/C=C(/C#N)c2nc3ccccc3[nH]2)c(OC(C)C)c1`?
FLuc counter: 2.7µM*; ELG1 genotoxic: 17%; NPC1 promoter act: 21%; SMN2 splice enh: -65%; Rab9 prom act: inconclusive

How did O=C(Cc1ccc(Br)cc1)N/N=C/c1ccc(-c2cccc(C(=O)O)c2)o1 do in these assays?
FLuc counter: inconclusive; ELG1 genotoxic: 2%; NPC1 promoter act: 2%; Rab9 prom act: 1%

Results for CN(C)c1ccc(NC(=O)CSc2nc(N)c(C(=O)Nc3ccc(N(C)C)cc3)s2)cc1 ?
FLuc counter: 4.8µM*; ELG1 genotoxic: -4%; NPC1 promoter act: inconclusive; SMN2 splice enh: -44%; Rab9 prom act: 24%

What do the screens show for `O=C(N/N=C/c1ccccc1OCC(=O)N1CCCC1)C(=O)Nc1ccccc1F`?
FLuc counter: 9.5µM*; ELG1 genotoxic: 11%; NPC1 promoter act: 1%; SMN2 splice enh: 12%; Rab9 prom act: -4%

What do the screens show for `Cc1c(C)c2ccc(OC3CCCCC3=O)cc2oc1=O` (centres undefined)?
FLuc counter: -15%; ELG1 genotoxic: inconclusive; NPC1 promoter act: 1%; SMN2 splice enh: inconclusive; Rab9 prom act: 1%

What do the screens show for `CC(=O)Nc1ccc(-c2cc(-c3ccc(NC(C)=O)cc3)nc(-c3ccc(NC(C)=O)cc3)n2)cc1`?
FLuc counter: 0%; ELG1 genotoxic: 0%; NPC1 promoter act: -5%; SMN2 splice enh: 3%; Rab9 prom act: 1%

Results for Cc1cccc(Cn2c(CN3CCN(Cc4ccccc4)CC3)nc3c2c(=O)[nH]c(=O)n3C)c1 ?
FLuc counter: -4%; ELG1 genotoxic: -23%; NPC1 promoter act: -1%; SMN2 splice enh: -17%; Rab9 prom act: -11%

How did COc1ccc(NC(=O)C#Cc2ccccc2)cc1 do in these assays?
FLuc counter: 8.5µM*; ELG1 genotoxic: inconclusive; NPC1 promoter act: 1.4µM*; Rab9 prom act: inconclusive
